Source: PubChem
Only some compounds are listed: those with a hit (about 15% of all), similar ones and a draw of the others.
HCMV inh: blocks human cytomegalovirus replication | HFF cells, HCMV-luciferase reporter, 72 h; stronger effect = lower value | activity change, negative = inhibition, % at 57.5 µM | actives 4.5% (n = 410,000) | AID 1259415; in the data active = activity change below about -60%; inconclusive = no clear call, values can overlap the other calls; inactive = above about -39%; also: % is scaled to controls: 0 for no effect and ±100 for the full control effect
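Luciferase read-out from HCMV-luciferase-infected HFFs (MOI 1 PFU/cell) 72 h post infection at 37C; compounds added after 16 h cell attachment; activity normalized between buffer-only basal and Salinomycin (10uM) inhibitor controls.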
HCV inh: inhibitors of hepatitis C virus infection; actives 3.4% (n = 340,000); Potency, µM (doses to about 41.8 µM), for the others: at the top dose activity change, negative = inhibition, most hits filed as inhibitors; AID 651820; Huh7.5.1 HCVcc-Cre infection, luciferase reporter, 44 h; also: potency is read from the fitted curve at half-maximal effect; % is scaled to controls: 0 for no effect and ±100 for the full control effect
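After 44 h co-culture of compound, cells and HCVcc-Cre (~0.5 moi), substrate is added for 15 min at room temperature and luciferase measured over 15 sec. Cells were seeded at 1,000/well and pre-cultured 4 h.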
Pf growth 96h: P. falciparum growth inhibition at 96 hours; P. falciparum luciferase reporter growth, 96 h; Potency, µM (highest dose often 28.7 µM), inactives show at the top dose activity change, negative = inhibition, usual class: inhibitors; actives 6.9% (n = 320,000); AID 504834; also: potency is read from the fitted curve at half-maximal effect; % is scaled to controls: 0 for no effect and ±100 for the full control effect
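Luminescence readout: decreased luciferase signal marks inhibited growth of reporter-expressing P. falciparum in infected red cells (2% hematocrit, 0.05% parasitemia final), exposed to compound two generations (96 h, 37 C, 5% CO2).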
Sm TGR block: blocks Schistosoma mansoni thioredoxin glutathione reductase; Q962Y6; purified TGR, DTNB reduction, TNB absorbance 405 nm; Potency, µM (doses to about 114 µM), inactives show top-dose activity change, negative = inhibition, most hits filed as inhibitors; actives 3% (n = 360,000); AID 485364; also: potency is read from the fitted curve at half-maximal effect; % is scaled to controls: 0 for no effect and ±100 for the full control effect; nearly all actives have a fitted effect of over 60% in size
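Kinetic colorimetric format: TGR-catalysed, NADPH-driven DTNB reduction monitored via TNB absorbance. Enzyme dispensed at 20 nM; compound exposure 15 min at room temperature before reaction start.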
SARS PLpro yeast: blocks SARS-CoV papain-like protease in a yeast assay. Potency, µM (highest dose often 32.9 µM), inactives show top-dose activity, positive = growth rescue, usual class: activators. actives 0.19% (n = 330,000). AID 485353. S. cerevisiae expressing SARS-CoV PLpro, growth rescue; calls by dose curve; also: potency is read from the fitted curve at half-maximal effect; 0% is about no effect; nearly all actives have a fitted effect of over 55% in size
Pf growth 48h: inhibits P. falciparum growth in the first generation, 48 h | P. falciparum luciferase growth in erythrocytes, 48 h | actives 5.9% (n = 310,000) | Potency, µM (titrated, usually from 28.7 µM), without a hit: top-dose activity change, negative = inhibition, actives largely listed as inhibitors | AID 504832; also: potency is read from the fitted curve at half-maximal effect; % is scaled to controls: 0 for no effect and ±100 for the full control effect
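Read-out is firefly luciferase luminescence from an integrated reporter in P. falciparum, so falling signal marks reduced parasite growth. Infected erythrocytes were at 2% hematocrit and 0.1% parasitemia (final) in Albumax-supplemented RPMI 1640.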
* hit, by the source's call; ? = inconclusive; · = no result given; [ ] = remark or other dose. Unless noted, calls follow the shape of the dose curve; as a rule, active = well fitted curve in the direction sought with a large enough effect; inconclusive = small, poorly fitted or top-dose-only effect, or another doubt; inactive = no such curve, though single readings can be large; an effect the other way counts as inactive or inconclusive.

SMILES | HCMV inh | HCV inh | Pf growth 96h | Sm TGR block | SARS PLpro yeast | Pf growth 48h
COc1ccc(CN(C)c2ncnc3sccc23)c(OC)c1OC | ? | 11.2µM* | ? | -18.6% | 1.6% | 13.1µM*
CCC1(C)Cc2nc3[nH]c(=S)n(-c4ccccc4C)c(=O)c3cc2CO1 (stereo unspecified) | ? | -3.2% | -5.4% | 13.0% | -1.5% | -18.2%
CC1(C(=O)Nc2cccc3cccnc23)CCN1Cc1ccccc1OC(F)F (stereo unspecified) | 4.1 | · | · | · | · | ·
CN1C(=S)N(c2cccnc2)C(=O)/C1=C\c1ccc(C(C)(C)C)cc1 | ? | ? | ? | 1.7% | -4.1% | ?
Cc1ccc(NC(=O)CN2C(=O)c3ccccc3Sc3ccc(C(=O)N4CCOCC4)cc32)cc1F | -39.5 | · | · | 6.8% | · | ·
Cc1ccc(S(=O)(=O)N2CCOCC2)cc1C(=O)Nc1ccccc1N1CCOCC1 | 5.5 | 14.7% | -29.3% | 0.9% | -0.4% | -14.0%
CCOc1ccccc1C(=O)N/N=C/c1ccoc1 | 1.7 | 7.5% | ? | -9.7% | ? | -0.8%
CC(C)(C)n1ncc2c(=O)n(CC(=O)NCc3ccco3)cnc21 | 43.7 | ? | 12.5% | 44.7µM* | -12.9% | 291.5%
CCOc1ccc(NC(=O)NNC(=O)COc2ccc3ccccc3c2)cc1 | -24.1 | 8.5% | 2.62µM* | -1.0% | 3.1% | -0.9%
O=C(CCn1cnc2onc(-c3ccc(F)cc3)c2c1=O)Nc1ccc(F)c(Cl)c1 | -67.3* | · | · | 5.6% | · | ·
CC(C)CC(=O)NC(NC(=O)CC(C)C)c1cccc([N+](=O)[O-])c1 | 9.6 | 11.7% | 5.4% | -1.3% | 1.2% | 1.3%
CCOc1cc(C2C(C(=O)OC)=C(C)NC3=C2C(=O)c2ccccc23)ccc1OC (stereo unspecified) | 18.4 | · | · | 8.4% | · | ·
COc1cc2sc(-c3ccccc3OC)c(-c3ccc(OCCN4CCCCC4)cc3)c2cc1OC | -18.2 | 11.2µM* | · | · | -2.3% | ·
Cc1sc(NC(=O)c2ccccc2)c(C(c2ccccn2)N2CCN(CCO)CC2)c1C (stereo unspecified) | -62.4* | ? | -49.7% | -0.2% | 14.3% | ?
CNc1nc(-c2ccc3c(c2)CCN3C(=O)CC(C)(C)C)c(C)s1 | 17.0 | -15.7% | 14.4% | 7.7% | 0.5% | 21.9%
CCOC(=O)c1c(C)[nH]c(C(=O)COC(=O)c2cc(C)oc2C)c1C | -13.9 | ? | 21.2% | -12.4% | 4.7% | -2.2%
C=C(C)Cn1c(SCC)nc2ccccc2c1=O | -5.2 | -4.0% | -46.3% | 0.4% | -0.7% | ?
CCNC(=O)COc1cccc2ccccc12 | -69.3* | -15.1% | 19.6% | 0.0% | -4.5% | ·
COc1ccccc1N(C(C)=O)c1nc(C)cc(C)c1C#N | 41.0 | 9.3% | 9.28µM* | -2.7% | 10.9% | -18.5%
CCCN(CC(=O)Nc1ccccc1C)C(=O)C1CC(=O)N(Cc2ccccc2)C1 (stereo unspecified) | -97.7* | -2.7% | 1.1% | -11.2% | 0.3% | 0.2%
COc1cccc(NC(=S)Nc2cccnc2)c1 | 53.8 | 22.9% | -10.3% | 39.8µM* | 7.7% | 37.0%
Cc1ccc(S(=O)(=O)N2CCN(C(=O)C3CCN(c4ncnc5sc(C)c(C)c45)CC3)CC2)c(C)c1 | -80.2* | 4.47µM* | · | · | · | ·
COc1ccc(OC)c(/C=C/C(=O)OCC(=O)NCc2cccs2)c1 | -20.1 | -26.9% | ? | -6.0% | 1.1% | -17.6%
CC(=O)c1cccc(NC(=O)CN2C(=O)C(=O)N(Cc3ccco3)C2=O)c1 | -13.0 | 3.3% | 23.7% | -4.1% | -0.1% | -9.8%
CCCN(CC(=O)Nc1ccccc1C)C(=O)CCl | -98.7* | 7.08µM* | 1.65µM* | 14.1µM* | 2.0% | ?
NC(=O)c1cccc(C(N)=O)n1 | -37.9 | 6.2% | 8.28µM* | -2.8% | -6.4% | 7.5%
COc1ccc(-n2c(SCC(=O)Nc3cccc(C)c3C)nc3c([nH]c4ccccc43)c2=O)cc1 | 101.6 | · | · | 2.8% | · | ·
COC(=O)c1cncc(C)c1 | -4.7 | 1.9% | 20.9% | 11.7% | -1.6% | -2.6%
COc1ccc(NC(=O)Nc2ccc(F)cc2F)c(C)c1 | 8.1 | -5.4% | ? | -14.5% | -3.6% | ·
